# Screen size: about 310,000 compounds; about 14,000 (4.5%) showed an effect of 50% or more. Effects have a minus sign here. For the sample, strong results were picked, then their nearest neighbours and some compounds at random.
# Biological target: human ether-à-go-go-related gene (hERG) potassium channel (human, UniProt Q12809)
# Test: primary screen, population patch clamp on CHO cells stably expressing hERG; higher = less effect of the substance
# 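Note: peak tail current of the secondary pulse compared with the same well before compound.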
# human ether-à-go-go-related gene (hERG) potassium channel, sequence (Q12809 whole entry, looked up): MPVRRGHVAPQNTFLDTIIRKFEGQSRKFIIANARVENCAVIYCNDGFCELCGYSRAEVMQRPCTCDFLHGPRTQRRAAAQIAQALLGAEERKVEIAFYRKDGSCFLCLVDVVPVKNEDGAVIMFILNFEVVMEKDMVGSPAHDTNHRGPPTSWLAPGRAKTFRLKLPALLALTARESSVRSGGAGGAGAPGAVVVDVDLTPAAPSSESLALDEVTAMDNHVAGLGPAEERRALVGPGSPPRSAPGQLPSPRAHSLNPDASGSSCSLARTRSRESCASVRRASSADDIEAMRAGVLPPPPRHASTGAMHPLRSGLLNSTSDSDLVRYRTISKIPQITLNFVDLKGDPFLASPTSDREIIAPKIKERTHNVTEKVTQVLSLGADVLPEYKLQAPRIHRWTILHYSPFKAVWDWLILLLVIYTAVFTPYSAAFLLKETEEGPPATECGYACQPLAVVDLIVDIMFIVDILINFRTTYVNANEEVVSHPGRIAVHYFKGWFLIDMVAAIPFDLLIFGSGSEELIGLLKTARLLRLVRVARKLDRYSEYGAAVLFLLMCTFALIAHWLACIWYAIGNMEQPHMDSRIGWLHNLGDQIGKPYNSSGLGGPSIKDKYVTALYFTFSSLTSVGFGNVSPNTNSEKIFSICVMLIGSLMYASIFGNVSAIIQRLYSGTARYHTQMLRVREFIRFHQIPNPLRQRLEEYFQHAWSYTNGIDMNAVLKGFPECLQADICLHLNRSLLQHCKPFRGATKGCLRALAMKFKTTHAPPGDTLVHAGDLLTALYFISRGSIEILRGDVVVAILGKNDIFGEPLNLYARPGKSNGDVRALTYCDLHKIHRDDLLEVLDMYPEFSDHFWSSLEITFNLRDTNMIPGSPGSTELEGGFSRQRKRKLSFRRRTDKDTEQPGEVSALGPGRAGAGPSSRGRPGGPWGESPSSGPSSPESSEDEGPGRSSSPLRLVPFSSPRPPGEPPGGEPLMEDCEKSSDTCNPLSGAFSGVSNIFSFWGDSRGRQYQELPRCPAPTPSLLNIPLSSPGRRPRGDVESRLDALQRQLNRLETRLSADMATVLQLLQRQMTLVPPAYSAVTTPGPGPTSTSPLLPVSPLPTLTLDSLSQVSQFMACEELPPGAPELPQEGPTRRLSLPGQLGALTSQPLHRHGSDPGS
row,SMILES,"hERG current change (%, negative = inhibition) at 10uM"
1,CCOC(=O)C1CCN(C(=O)Cn2c(=O)c3cccn3c3cccnc32)CC1,3.76%
2,CC1(c2ccccc2)NC(=O)N(CC(=O)N2CCOCC2)C1=O (stereo not drawn),3.77%
3,COc1ccc(C(CNC(=O)c2cc3c(s2)CCC(C)C3)N2CCOCC2)cc1 (stereo not drawn),-54%
4,CCn1c(N2CCN(C(=S)NC)CC2)nc2ccccc21,-30.2%
5,CN(C(=O)c1ccccc1OCc1ccc(Cl)cc1)c1ccccc1,-7.03%
6,Cc1cc(C)n(-c2nnc(C)n2NS(C)(=O)=O)n1,14.6%
7,COc1ccc(N2CCN(C(=O)C3CCN(S(=O)(=O)c4ccc(C)cc4)CC3)CC2)cc1,-10.2%
8,COc1ccc(NS(=O)(=O)c2cc(NC(=O)C3CC3)ccc2N2CCCCC2)cc1,9.99%
9,COc1ccc(-c2ccc(SCC(=O)NCc3ccco3)nn2)cc1,-8.73%
10,COc1ccc(S(=O)(=O)N2CCOC23CCN(C(=O)c2ccc(Cl)cc2Cl)CC3)cc1,-68.9%
11,CN(C)CCCN(C(=O)c1ccc2c(c1)OCCO2)c1nc2ccc(Cl)cc2s1.Cl,-39.9%
12,CN(Cc1ccc(Cl)cc1)C(=O)c1ccc(S(=O)(=O)NCc2ccco2)cc1,-51.8%
13,CCN(CC1CCCN(CCc2cccc(OC)c2)C1)C(=O)c1ccc(COC)o1 (stereo not drawn),-71%
14,CCN(CC)CCCNC(=S)N(Cc1cccnc1)Cc1cc2cccc(C)c2[nH]c1=O,-1.68%
15,Cl.O=C(CN1CCCC1)N1c2ccccc2Sc2ccc(Cl)cc21,0.273%
16,Cc1cccc(-c2nnc(SCc3nc4ccccc4[nH]3)n2Cc2ccco2)c1,-48.8%
17,O=C(NCC(c1ccco1)N1CCc2ccccc21)c1ccccc1Br (stereo not drawn),-29.3%
18,O=[N+]([O-])c1ccc(-c2ccc(S(=O)(=O)NCCN3CCCC3)cc2)cc1,-77.7%
19,CCCCC(=O)N1CCCC(c2nc3c(nnn3Cc3cc(C)ccc3C)c(=O)[nH]2)C1 (stereo not drawn),-52.2%
20,O=C(NC1CCS(=O)(=O)C1)c1ccc2c(c1)OCO2 (stereo not drawn),13%
21,CCOc1ccccc1N1CC(C(=O)N(C)Cc2cccnc2)CC1=O (stereo not drawn),15%
22,Cl.NC(=NCCc1ccccc1)NC(=O)c1cc(Cl)ccc1O,-2.39%
23,Cl.OCCN1CCN(CC(O)COCC2COc3ccccc3O2)CC1 (stereo not drawn),33.4%

row,SMILES,"hERG current change (%, negative = inhibition) at 10uM"
1,COc1ccc(CN(CCN(C)C)c2ccccn2)cc1.O=C(O)/C=C\C(=O)O,-38.5%
2,O=C(CNC(=O)c1ccccc1)NCC(O)c1ccc([N+](=O)[O-])cc1 (stereo not drawn),10.7%
3,CCC(=O)NNc1ncnc2ccccc12,9.38%
4,O=C(Cn1cnc2scc(-c3cccc([N+](=O)[O-])c3)c2c1=O)NCc1ccco1,-54%
5,O=C(CN1CCN(C(=O)c2ccco2)CC1)Nc1ccccc1,-13.9%
6,CC1CCCCN1CC(=O)NC(c1ccccc1)c1ccccc1.O=C(O)C(=O)O (stereo not drawn),-65.8%
7,Cc1cc(C)nc(NC(=O)CSc2nn(C)c(=S)s2)n1,-0.37%
8,Cc1nc(-c2ccccc2)nn1-c1ccc([N+](=O)[O-])cc1,-26.2%
9,COc1cc(C(=O)N2CCN(c3ccccc3OC)CC2)c([N+](=O)[O-])cc1OC,18.5%
10,Cc1ccc(S(=O)(=O)NCCC(=O)OCC(=O)Nc2ccccc2Cl)cc1,-10.5%
11,Cc1ccccc1OCC(=O)OCn1nnc2ccccc2c1=O,19.6%
12,O=c1cc(Nc2cccc(Br)c2)[nH]c(=O)[nH]1,-11.5%
13,Cc1cn2c(-c3ccc(Cl)cc3)nnc2s1,-33.3%
14,COc1cc(OC)c(OC)cc1CN1CCN(c2ccccc2OC)CC1,-31.1%
15,NC(=O)c1ccccc1N=Cc1cccnc1,-21%
16,CCn1c(SCc2ccc(Cl)cc2)nnc1-c1ccccc1,-44.4%
17,Nc1cc(N)nc(SCC(=O)N2CCN(C(=O)c3ccco3)CC2)n1,0.783%
18,O=C(NCc1ccco1)/C(=C\c1cccs1)NC(=O)c1cccs1,6.26%
19,Cn1nc(C(F)(F)F)c(-c2cccc(C(F)(F)F)c2)c1NC(=O)c1cccnc1,-6.76%
20,O=C(CN1CCOCC1)Nc1ccccc1-c1ccccc1,4.15%
21,Cc1cc(Cl)c(S(=O)(=O)NCC2CCCO2)cc1OCC(N)=O (stereo not drawn),4.47%
22,O.O=C1NC2(O)C(=O)c3ccccc3C2(O)N1 (stereo not drawn),11%
